# PubChem BioAssay (Tox21)
# Records with an inconclusive call do not appear. A call without a number means that no potency is given here. Active and inactive are the calls of the source. Unless noted, the call rests on the fitted dose curve.
# How the values were obtained:
# [1] = target: Gonadotropin-releasing hormone receptor (Homo sapiens) (UniProt P30968); experiment: Human gonadotropin-releasing hormone receptor (GnRHR) small molecule agonists, calcium flux assay in GnRHR-HEK293 cells (AID 1920063); further: nearly all actives have a fitted effect of over 35% in size
# Gonadotropin-releasing hormone receptor (Homo sapiens), sequence (P30968 whole entry, looked up): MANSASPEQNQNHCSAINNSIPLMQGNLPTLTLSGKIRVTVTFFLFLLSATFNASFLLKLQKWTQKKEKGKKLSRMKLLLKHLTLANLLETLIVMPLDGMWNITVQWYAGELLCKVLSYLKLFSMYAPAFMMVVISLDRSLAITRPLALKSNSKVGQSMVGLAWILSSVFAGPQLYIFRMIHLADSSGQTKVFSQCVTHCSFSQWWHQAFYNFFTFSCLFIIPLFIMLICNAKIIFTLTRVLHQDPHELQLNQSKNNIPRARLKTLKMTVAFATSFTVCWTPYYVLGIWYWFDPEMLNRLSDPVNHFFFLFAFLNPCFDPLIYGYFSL
# Summary of the method: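 Fluorescence kinetics (480 nm excitation, 540 nm emission; 3 min, 1 s steps) report calcium mobilisation in human GnRHR-HEK293 cells in agonist mode. Dye incubation: 1 h, 37 C.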
# [2] = target: KiSS-1 receptor (Homo sapiens) (UniProt Q969F8); experiment: Human kisspeptin (KISS1R) small molecule agonists, calcium flux assay in KISS1R-HEK293 cells (AID 1920064; active means well fitted activation curve with a large enough effect in the repeat runs)
# KiSS-1 receptor (Homo sapiens), sequence (Q969F8 whole entry, looked up): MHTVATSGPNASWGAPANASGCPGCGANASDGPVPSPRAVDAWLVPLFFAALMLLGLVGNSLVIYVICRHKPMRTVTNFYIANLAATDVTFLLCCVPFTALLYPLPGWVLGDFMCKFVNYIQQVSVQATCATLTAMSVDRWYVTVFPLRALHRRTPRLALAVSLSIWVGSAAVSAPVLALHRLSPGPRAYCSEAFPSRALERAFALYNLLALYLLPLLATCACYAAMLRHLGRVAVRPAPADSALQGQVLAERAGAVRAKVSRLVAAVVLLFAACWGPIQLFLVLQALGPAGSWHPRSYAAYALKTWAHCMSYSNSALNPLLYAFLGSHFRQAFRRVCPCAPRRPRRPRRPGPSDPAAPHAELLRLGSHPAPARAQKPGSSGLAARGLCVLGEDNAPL
# Summary of the method: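 Measures KISS1R agonism through calcium-sensitive dye fluorescence in stably transfected HEK293 cells, read for 3 min after pin-tool compound delivery; 15-point titrations in triplicate.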
# [3] = G protein-coupled receptor (GPCR) small molecule agonists, calcium flux assay: HEK293 wild type cell line counter screen (AID 1920065)
# Summary of the method: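 Readout: fluorescence at 480 nm excitation/540 nm emission, sampled at 1 s intervals for 3 min. Cells had been cultured 18 h, then dye-loaded 1 h at 37 C before compound or ATP addition.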
# [4] = p53 small molecule agonists, cell-based qHTS assay with rat liver microsomes (AID 1963578)
# Summary of the method: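 With rat liver microsomes and NADPH present (0.5 mg/mL final each), p53RE-bla cells are treated with compound for 16 h at 37 C. LiveBLAzer detection mixture is then applied for 2 h at room temperature in the dark.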
# [5] = p53 small molecule agonists, cell-based qHTS assay with human liver microsomes: qHTS cell viability counter screen (AID 1963579); further: nearly all actives have a fitted effect of over 45% in size
# Summary of the method: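 In this multiplexed counter screen, the reporter plates were subsequently treated with CellTiter-Glo so that cell viability, reflected by luminescence, could be recorded for p53RE-bla cells dosed 16 h with compounds under microsomal activation (HLM and NADPH).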
# [6] = p53 small molecule agonists, cell-based qHTS assay with rat liver microsomes: qHTS cell viability counter screen (AID 1963580); further: nearly all actives have a fitted effect of over 45% in size
# Summary of the method: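 In HCT-116 cells carrying a p53 response element-bla reporter, compounds were metabolically activated in situ by rat liver microsomes with NADPH over 16 h. Cell ATP content then served as the cytotoxicity measure.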
# [7] = p53 small molecule agonists, cell-based qHTS assay: qHTS cell viability counter screen (AID 1963581); further: nearly all actives have a fitted effect of over 45% in size
# Summary of the method: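 In the same plates used for the p53 bla reporter, HCT-116 cells given compounds for 16 h at 37 C received CellTiter-Glo; luminescence was recorded 30 min later at room temperature.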
# [8] = p53 small molecule agonists, cell-based qHTS assay (AID 1963582; active means well fitted activation curve with a large enough effect in the signal ratio in the repeat runs, not every such curve was filed as active; the % refers to the signal ratio)
# Summary of the method: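 Compounds are pin-transferred in DMSO onto p53RE-bla cells and incubated 16 h at 37 C. The B/G FRET beta-lactamase substrate is then applied for 2 h at RT and fluorescence recorded.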
# [9] = target: 5-hydroxytryptamine receptor 2A (Homo sapiens) (UniProt P28223); experiment: 5-hydroxytryptamine receptor 2A (HTR2A) small molecule antagonists, cell-based qHTS assay (AID 1963586); further: nearly all actives have a fitted effect of over 45% in size
# 5-hydroxytryptamine receptor 2A (Homo sapiens), sequence (P28223 whole entry, looked up): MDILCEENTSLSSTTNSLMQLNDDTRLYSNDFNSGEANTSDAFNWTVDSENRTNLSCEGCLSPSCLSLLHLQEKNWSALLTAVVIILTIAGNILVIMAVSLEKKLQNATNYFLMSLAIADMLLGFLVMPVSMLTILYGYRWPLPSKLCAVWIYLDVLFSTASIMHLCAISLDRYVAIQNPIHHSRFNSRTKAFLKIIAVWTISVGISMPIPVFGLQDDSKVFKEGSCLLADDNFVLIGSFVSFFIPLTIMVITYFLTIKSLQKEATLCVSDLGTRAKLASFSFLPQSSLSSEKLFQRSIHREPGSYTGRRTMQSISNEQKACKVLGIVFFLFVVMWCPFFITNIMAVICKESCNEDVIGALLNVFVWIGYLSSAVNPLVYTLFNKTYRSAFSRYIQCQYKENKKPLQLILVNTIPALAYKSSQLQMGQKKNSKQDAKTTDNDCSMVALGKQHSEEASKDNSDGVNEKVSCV
# Summary of the method: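 Antagonist-mode intracellular calcium assay: DOI (4 nM) added after 5 min compound pre-incubation at room temperature to dye-loaded HTR2A-CHO cells. Fluorescence followed for 3 min, sampled every second.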
# [10] = target: 5-hydroxytryptamine receptor 2A (Homo sapiens) (UniProt P28223); experiment: 5-hydroxytryptamine receptor 2A (HTR2A) small molecule agonists, cell-based qHTS assay (AID 1963587); further: nearly all actives have a fitted effect of over 30% in size
# Summary of the method: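 HTR2A-CHO cells, plated 18 h at 37 C/5% CO2, dye-loaded 1 h at 37 C; compounds in DMSO added by pin tool (agonist mode). Intracellular calcium flux read as kinetic fluorescence on FDSS over 2 min at 1 s intervals.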
# [11] = target: Muscarinic acetylcholine receptor M1 (Homo sapiens) (UniProt P11229); experiment: Cholinergic receptor muscarinic 1 (CHRM1) small molecule antagonists, cell-based qHTS assay (AID 1963588); further: nearly all actives have a fitted effect of over 40% in size
# Muscarinic acetylcholine receptor M1 (Homo sapiens), sequence (P11229 whole entry, looked up): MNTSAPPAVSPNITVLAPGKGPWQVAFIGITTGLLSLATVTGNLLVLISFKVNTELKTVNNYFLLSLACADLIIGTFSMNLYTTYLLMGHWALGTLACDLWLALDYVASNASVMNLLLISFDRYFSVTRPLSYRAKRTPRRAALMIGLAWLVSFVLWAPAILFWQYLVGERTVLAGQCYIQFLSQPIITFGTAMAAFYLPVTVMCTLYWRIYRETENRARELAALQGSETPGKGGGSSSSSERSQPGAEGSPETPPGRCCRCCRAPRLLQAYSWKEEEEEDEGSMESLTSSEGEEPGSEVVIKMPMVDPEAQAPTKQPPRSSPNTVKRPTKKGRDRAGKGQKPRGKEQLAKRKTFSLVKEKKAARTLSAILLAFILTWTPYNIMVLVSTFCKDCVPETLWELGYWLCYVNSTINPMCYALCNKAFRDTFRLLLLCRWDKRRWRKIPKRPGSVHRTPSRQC
# Summary of the method: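 CHRM1-CHO calcium-flux assay, antagonist mode. Cells were seeded 18 h, dye-loaded 1 h at 37 C and given compound for 5 min at RT, then acetylcholine was added at 50nM. FDSS fluorescence was read 3 min; 15 concentrations, three runs.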
# [12] = target: Muscarinic acetylcholine receptor M1 (Homo sapiens) (UniProt P11229); experiment: Cholinergic receptor muscarinic 1 (CHRM1) small molecule agonists, cell-based qHTS assay (AID 1963589); further: nearly all actives have a fitted effect of over 35% in size
# Summary of the method: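 Each compound was tested at 15 concentrations across three independent runs on dye-loaded CHO cells stably expressing human CHRM1, reading intracellular calcium fluorescence kinetically at 1 sec intervals.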
# [13] = cAMP Responsive Elements (CRE) small molecule agonists, cell-based qHTS assay (AID 1963590)
# Summary of the method: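 Cell line: CRE-bla HEK 293T; medium DMEM/10% dialyzed FBS/0.1 mM NEAA/1 mM pyruvate/25 mM HEPES; 3 h compound exposure; beta-lactamase FRET readout after 2 h substrate loading at RT.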
# [14] = cAMP Responsive Elements (CRE) small molecule antagonists, cell-based qHTS assay (AID 1963591; active means well fitted inhibition curve with a large enough effect in the signal ratio in the repeat runs, not every such curve was filed as active; the % refers to the signal ratio)
# Summary of the method: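 Inhibition of NKH477-driven (0.25 uM final) CRE-beta-lactamase signal in HEK293T cells, 3 h compound exposure at 37 °C, detected by FRET substrate fluorescence.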
# [15] = target: Beta-2 adrenergic receptor (Homo sapiens) (UniProt P07550); experiment: Adrenergic beta2 receptor (ADRB2) small molecule antagonists, cell-based qHTS assay (AID 1963592); further: nearly all actives have a fitted effect of over 50% in size; further: potency means the concentration at half of the fitted maximal effect
# Beta-2 adrenergic receptor (Homo sapiens), sequence (P07550 whole entry, looked up): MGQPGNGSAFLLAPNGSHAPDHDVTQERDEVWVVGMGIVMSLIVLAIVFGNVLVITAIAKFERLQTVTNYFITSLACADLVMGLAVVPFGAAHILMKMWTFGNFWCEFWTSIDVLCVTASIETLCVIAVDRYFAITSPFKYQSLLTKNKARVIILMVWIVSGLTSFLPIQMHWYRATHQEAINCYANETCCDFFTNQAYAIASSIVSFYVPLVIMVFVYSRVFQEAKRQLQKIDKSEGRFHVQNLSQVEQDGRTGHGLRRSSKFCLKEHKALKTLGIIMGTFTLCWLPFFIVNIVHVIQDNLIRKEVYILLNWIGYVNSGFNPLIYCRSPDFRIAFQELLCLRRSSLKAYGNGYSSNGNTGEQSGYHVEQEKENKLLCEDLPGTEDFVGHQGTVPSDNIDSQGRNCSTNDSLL
# Summary of the method: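 Cells (CHO, stable ADRB2 overexpression) incubated 18-20hr at 37C; compounds added from DMSO; agonist mix (1nM isoproterenol, 100uM IBMX, 25uM Ro-20-1724) added; 0.5hr RT; d2-cAMP and anti-cAMP-cryptate added; 1hr RT; 665/615 nm read.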
# [16] = target: D(2) dopamine receptor (Homo sapiens) (UniProt P14416); experiment: Dopamine D2 receptor (DRD2) small molecule agonists, cell-based qHTS assay (AID 1963594); further: nearly all actives have a fitted effect of over 35% in size
# D(2) dopamine receptor (Homo sapiens), sequence (P14416 whole entry, looked up): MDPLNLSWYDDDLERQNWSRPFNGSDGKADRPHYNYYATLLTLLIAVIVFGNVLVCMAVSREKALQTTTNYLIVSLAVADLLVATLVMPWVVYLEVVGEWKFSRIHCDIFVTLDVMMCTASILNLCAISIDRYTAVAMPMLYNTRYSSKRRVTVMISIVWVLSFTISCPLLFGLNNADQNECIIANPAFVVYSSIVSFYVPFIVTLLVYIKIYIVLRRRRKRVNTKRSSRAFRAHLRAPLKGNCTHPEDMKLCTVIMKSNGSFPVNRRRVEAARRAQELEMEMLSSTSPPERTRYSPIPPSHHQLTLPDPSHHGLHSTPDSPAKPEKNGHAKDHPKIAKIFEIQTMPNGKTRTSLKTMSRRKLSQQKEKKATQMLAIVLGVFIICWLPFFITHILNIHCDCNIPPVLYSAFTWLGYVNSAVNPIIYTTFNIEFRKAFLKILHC
# Summary of the method: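 HEK293 cells stably expressing DRD2 were cultured 24 h at 37 C, then given Ro20-1724 (0.1 mM final) and compounds for 10 min at room temperature. NKH477 (200nM) was then added for 30 min. cAMP was read by HTRF.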
# [17] = target: D(2) dopamine receptor (Homo sapiens) (UniProt P14416); experiment: Dopamine D2 receptor (DRD2) small molecule antagonists, cell-based qHTS assay (AID 1963595; active means well fitted inhibition curve with a large enough effect in the signal ratio in the repeat runs, with a control signal flat; the % refers to the signal ratio)
# Summary of the method: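 Antagonism was scored as restored cAMP in HEK293-DRD2 cells. These cells were stimulated with 200 nM NKH477 and 12 nM quinpirole for 30 min at room temperature, in the presence of 0.1 mM Ro20-1724.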
# [18] = target: Beta-2 adrenergic receptor (Homo sapiens) (UniProt P07550); experiment: Adrenergic beta2 receptor (ADRB2) small molecule agonists, cell-based qHTS assay (AID 1963593);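 further: CHO cells stably overexpressing human ADRB2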
# Summary of the method: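 CHO cells stably over-expressing ADRB2 were plated overnight at 37C, then dosed with compounds plus a stimulation mix containing 100uM IBMX and 25uM Ro-20-1724 for 0.5hr at room temperature. cAMP was measured by HTRF competition, 1hr.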
# [19] = p53 small molecule agonists, cell-based qHTS assay with human liver microsomes (AID 1963577);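 further: p53 response element beta-lactamase reporter cells with liver microsomes plus NADPH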
# Summary of the method: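 16 h, 37 C exposure of p53RE-bla cells to compounds with human liver microsomes and NADPH (0.5 mg/mL final each); detection via LiveBLAzer mixture, 2 h dark at room temperature.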
SMILES,Potency [1],Potency [2],Potency [3],Potency [4],Potency [5],Potency [6],Potency [7],Potency [8],Potency [9],Potency [10],Potency [11],Potency [12],Potency [13],Potency [14],Potency [15],Potency [16],Potency [17],Potency [18],Potency [19]
CC(COc1ccccc1)NN (centres undefined),inactive,inactive,inactive,inactive,inactive,inactive,inactive,inactive,inactive,inactive,inactive,inactive,inactive,inactive,inactive,inactive,inactive,–,–
Cc1cnc(C(=O)NCCc2ccc(S(=O)(=O)NC(=O)NC3CCCCC3)cc2)cn1,inactive,inactive,inactive,–,–,–,inactive,inactive,–,–,–,–,–,inactive,inactive,–,inactive,–,–
CC(C)(C)NC(=O)[C@@H]1C[C@@H]2CCCC[C@@H]2CN1C[C@@H](O)[C@H](Cc1ccccc1)NC(=O)[C@H](CC(N)=O)NC(=O)c1ccc2ccccc2n1,inactive,inactive,inactive,–,–,–,–,–,–,–,–,–,–,–,inactive,inactive,–,–,–
CN(C)CCOC(c1ccccc1)c1ccccc1 (tested in a mixture with another compound),inactive,inactive,inactive,–,–,–,–,–,–,–,–,–,inactive,inactive,–,–,inactive,–,–
CC1(C)C(=O)N(Cl)C(=O)N1Br,inactive,inactive,–,–,inactive,inactive,inactive,–,inactive,inactive,inactive,inactive,inactive,inactive,inactive,inactive,inactive,inactive,–
CC(=O)Nc1ccc(O)cc1,inactive,inactive,inactive,–,–,–,–,–,–,–,–,–,inactive,inactive,inactive,inactive,inactive,–,–
CN(C)C(=O)C(CCN1CCC(O)(c2ccc(Cl)cc2)CC1)(c1ccccc1)c1ccccc1,inactive,inactive,inactive,–,–,–,inactive,inactive,–,–,–,–,–,inactive,11.9 µM (active),inactive,inactive,–,–
O=C(c1ccccc1)c1ccccc1,inactive,inactive,inactive,–,–,–,–,inactive,inactive,inactive,inactive,inactive,inactive,inactive,inactive,inactive,inactive,inactive,–
CNCCCN1c2ccccc2CCc2ccccc21,inactive,inactive,inactive,–,–,–,–,inactive,–,–,–,–,inactive,inactive,–,–,–,–,–
Cc1nc(-c2ccccn2)ncc1C(=O)Nn1cc(C)c2cc(F)ccc21,inactive,inactive,–,–,–,inactive,inactive,–,–,inactive,inactive,inactive,inactive,inactive,inactive,–,inactive,inactive,–
Clc1ccccc1CN1CCc2sccc2C1,inactive,inactive,inactive,–,–,–,–,–,–,–,–,–,inactive,–,inactive,inactive,inactive,inactive,–
O=Cc1ccc(Cl)c([N+](=O)[O-])c1,inactive,inactive,–,inactive,inactive,–,–,–,inactive,inactive,inactive,inactive,–,–,inactive,inactive,inactive,–,inactive
CN(C)CCCN1c2ccccc2CCc2ccccc21,inactive,inactive,inactive,–,–,–,–,–,–,inactive,–,inactive,inactive,inactive,29.8 µM (active),inactive,inactive,–,–
Nc1ccc(N=Nc2ccc(N)cc2)cc1,inactive,–,inactive,inactive,inactive,inactive,inactive,inactive,inactive,inactive,inactive,inactive,inactive,inactive,inactive,inactive,inactive,–,inactive
Cc1cc(NS(=O)(=O)c2ccc(N)cc2)no1,inactive,inactive,inactive,–,–,–,–,–,–,–,–,–,inactive,inactive,inactive,inactive,inactive,–,–
CC[C@@H]([C@H](C)O)n1ncn(-c2ccc(N3CCN(c4ccc(OC[C@@H]5CO[C@@](Cn6cncn6)(c6ccc(F)cc6F)C5)cc4)CC3)cc2)c1=O,inactive,–,inactive,inactive,inactive,inactive,inactive,–,inactive,inactive,inactive,inactive,–,–,inactive,inactive,inactive,inactive,inactive
O=C(O)CCn1c2c(c3ccccc31)C[C@H](NS(=O)(=O)c1ccc(F)cc1)CC2,inactive,inactive,inactive,–,–,–,–,–,inactive,inactive,inactive,inactive,inactive,–,inactive,inactive,inactive,–,–
O=C(O)c1cn(C2CC2)c2cc(N3CCNCC3)c(F)cc2c1=O,inactive,inactive,inactive,–,–,–,inactive,–,–,–,–,–,–,inactive,–,inactive,inactive,–,–
NCCCC(O)(P(=O)(O)O)P(=O)(O)O,inactive,inactive,inactive,–,–,–,inactive,inactive,–,–,–,–,inactive,inactive,inactive,inactive,inactive,inactive,–
